Consider 17 molecules from publication PMC5540273 (PLoS ONE, 2017).

Some test systems named below: PKN1; PKN2; PLK1; PLK2; PLK3; PLK4; PRKCD; PRKCE; PRKCH; PRKCI.
Common to all, as to conditions: concentration: 1 μM, replicates: in singlicate; n = 1

Structures are written as SMILES.
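Further: KINOMEscan kinase panel screen.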

As for `Fc1cccc(COc2nnc(-c3ccc4c(c3)CCO4)o2)c1`, the “%Inh” value in the assay with PKN1 was 0%; in the assay with PKN2, 0%; in the assay on PLK1 it was 0%; with PLK2, 9%; in the assay with PLK3, 11%; in the assay on PLK4, 12%. The “%Inh” value in the assay on PRKCD is given as 12%; in the assay with PRKCE, 0%; in the assay on PRKCH, 0%; with PRKCI, 0%.

As for `Cc1csc(-c2nc(Nc3ccncc3)c3ccccc3n2)n1` [GW869640], the “%Inh” value in the assay with PKN1 came out at 0%; with PKN2, 23%; in the assay with PLK1, 51%; in the assay with PLK2, 40%; in the assay on PLK3, 31%; with PLK4, 24%. Also, the “%Inh” value in the assay on PRKCD is reported as 21%; with PRKCE, 37%; in the assay with PRKCH, 0%; in the assay with PRKCI it was 30%.

Consider `COC(=O)c1c(-c2ccccc2)c2cc(OC)ccc2c(=O)n1Cc1ccccc1`, for which the “%Inh” value in the assay on PKN1 amounted to 4%; in the assay on PKN2, 0%; with PLK1, 0%; in the assay with PLK2 it was 25%; with PLK3, 20%; in the assay with PLK4 it was 19%. Also, the “%Inh” value in the assay on PRKCD is listed as 19%; in the assay on PRKCE, 12%; in the assay on PRKCH, 9%; in the assay on PRKCI, 0%.

Regarding `Cc1ccc(-c2cc(-c3c[nH]nc3-c3ccccn3)ccn2)cc1` [GW684088], the “%Inh” value with PKN1, in the assay on PKN2, with PLK1, with PLK2, in the assay on PLK3 and in the assay on PLK4 was 0% throughout. Moreover, the “%Inh” value was 0% in the assay with PRKCD, 16% in the assay with PRKCE, 0% in the assay with PRKCH and 12% in the assay with PRKCI.

For `COc1ccc(Nc2nccc(NCCNC(=O)Nc3ccccc3F)n2)cc1` [GSK1379901], the “%Inh” value came out at 16% with PKN1; 0% with PKN2; 0% with PLK1; 0% in the assay on PLK2; 0% in the assay with PLK3; 0% in the assay with PLK4. Moreover, the “%Inh” value in the assay with PRKCD amounted to 0%; in the assay with PRKCE it was 19%; with PRKCH it was 19%; in the assay with PRKCI, 23%.

For the molecule `COC(=O)c1c(-c2ccccc2)c2cc(C(=O)O)ccc2c(=O)n1Cc1ccccc1`, the “%Inh” value in the assay on PKN1 is reported as 0%; in the assay on PKN2, 0%; with PLK1, 0%; in the assay with PLK2, 12%; in the assay with PLK3, 0%; in the assay with PLK4 it was 11%. Further, the “%Inh” value is 0% with PRKCD, 0% in the assay with PRKCE, 4% with PRKCH and 0% with PRKCI.

`CN1C(=O)C(Nc2ccc(Cl)c(C(=O)O)c2)=C(c2ccc(Cl)cc2)C1=O` [SB-404290]: the “%Inh” value was 91.6% with PKN1; 31% in the assay with PKN2; 18% in the assay with PLK1; 24% in the assay on PLK2; 18% with PLK3; 0% with PLK4. The “%Inh” value in the assay on PRKCD is on record as 0%; in the assay on PRKCE it was 35%; in the assay with PRKCH, 0%; in the assay with PRKCI it was 0%.

Consider `Cc1cccc(-c2nc(Nc3ccncc3)c3ccccc3n2)n1` [GW855857], for which the “%Inh” value in the assay on PKN1 was determined as 0%; in the assay on PKN2, 0%; in the assay on PLK1, 6%; in the assay with PLK2 it was 0%; in the assay on PLK3 it was 0%; with PLK4, 0%. Besides, the “%Inh” value in the assay on PRKCD was determined as 29%; in the assay with PRKCE, 0%; with PRKCH it was 0%; in the assay on PRKCI it was 32%.

For the molecule `Cl.c1ccc(-c2n[nH]cc2-c2ccnc(-c3ccc(CN4CCOCC4)cc3)c2)nc1` [GW776245], the “%Inh” value in the assay with PKN1 was 0%; in the assay on PKN2, 0%; in the assay with PLK1, 17%; in the assay on PLK2, 0%; in the assay with PLK3 it was 4%; with PLK4 it was 0%. Also, the “%Inh” value with PRKCD stood at 11%; in the assay with PRKCE, 0%; with PRKCH, 0%; in the assay with PRKCI it was 48%.

In the case of `Cc1nnc(-c2ccc3occ(-c4ccc(S(C)=O)cc4)c3c2)[nH]1` (centres unmarked), the “%Inh” value in the assay with PKN1 amounted to 0%; in the assay on PKN2, 0%; with PLK1, 0%; in the assay with PLK2, 14%; with PLK3, 7%; with PLK4, 11%. Also, the “%Inh” value in the assay with PRKCD amounted to 13%; in the assay with PRKCE, 7%; in the assay on PRKCH, 0%; in the assay with PRKCI, 0%.

For `Cn1ccc2ncnc(Oc3ccc(Nc4nc5ccccc5[nH]4)cc3)c21`, the “%Inh” value in the assay on PKN1 turned out to be 0%; in the assay with PKN2, 0%; in the assay with PLK1 it was 0%; in the assay on PLK2, 0%; with PLK3, 0%; in the assay on PLK4, 62%. The “%Inh” value in the assay on PRKCD was found to be 12%; in the assay on PRKCE, 0%; in the assay with PRKCH, 13%; with PRKCI, 0%.

For `Cc1cccc(-c2nc(Nc3cccc(C(N)=O)c3)c3ccccc3n2)n1` [GW876019], the “%Inh” value in the assay with PKN1 was determined as 0%; in the assay with PKN2, 0%; in the assay with PLK1, 0%; in the assay on PLK2, 0%; in the assay with PLK3, 4%; with PLK4 it was 0%. For the same molecule, the “%Inh” value was 7% in the assay with PRKCD, 0% with PRKCE, 0% in the assay on PRKCH and 24% in the assay on PRKCI.

For `Nc1ncnc2[nH]c(-c3ccccc3)nc12` [AH5015], the “%Inh” value with PKN1 came to 0%; in the assay on PKN2, 0%; in the assay on PLK1, 2%; in the assay on PLK2, 16%; with PLK3 it was 0%; in the assay on PLK4, 99.9%. In addition, the “%Inh” value in the assay with PRKCD was determined as 0%; with PRKCE it was 14%; in the assay with PRKCH, 18%; with PRKCI it was 0%.

For the molecule `C[C@@H]1CCCCN1c1cc(-c2ccc3c(N)n[nH]c3c2)nc(N)n1` [GSK2258759], the “%Inh” value in the assay with PKN1 came out at 6%; in the assay on PKN2 it was 0%; in the assay on PLK1, 0%; in the assay with PLK2, 0%; in the assay on PLK3, 0%; in the assay on PLK4, 42%. In addition, the “%Inh” value turned out to be 0% with PRKCD, 0% in the assay with PRKCE, 0% in the assay with PRKCH and 22% in the assay with PRKCI.

On to `COc1ccc2nc(-c3cccc(C)n3)nc(Nc3ccncc3)c2c1` [GSK204919], for which the “%Inh” value was 3% in the assay on PKN1; 0% with PKN2; 0% in the assay on PLK1; 0% in the assay on PLK2; 0% with PLK3; 0% in the assay with PLK4. Also, the “%Inh” value turned out to be 0% with PRKCD, 0% in the assay with PRKCE, 30% in the assay with PRKCH and 31% in the assay with PRKCI.

As for `Clc1cc(Cl)cc(Nc2ccnc(Nc3cc(Cl)cc(Cl)c3)n2)c1` [GSK175726], the “%Inh” value with PKN1 stood at 31%; in the assay with PKN2 it was 0%; in the assay with PLK1, 0%; in the assay on PLK2, 3%; in the assay with PLK3, 1%; in the assay with PLK4, 78%. The “%Inh” value in the assay with PRKCD is reported as 7%; in the assay on PRKCE, 13%; with PRKCH, 22%; with PRKCI, 15%.

For `Cc1ccc(NC(=O)Nc2cc(C(C)(C)C)nn2-c2ccccc2)cc1` [GSK1014915], the “%Inh” value in the assay on PKN1 stood at 53%; in the assay on PKN2 it was 0%; in the assay on PLK1 it was 0%; in the assay on PLK2, 0%; in the assay on PLK3, 0%; in the assay with PLK4 it was 0%. Further, the “%Inh” value worked out at 0% in the assay on PRKCD, 0% in the assay on PRKCE, 5% with PRKCH and 28% in the assay on PRKCI.
